Results as given in PubChem BioAssay (NCATS).
Results filed as inconclusive are left out. Where a call stands in place of a potency, no number is given. A number with no mark means an inactive call. Active and inactive are the calls of the source. Calls follow the shape of the dose curve; as a rule, active = well fitted inhibition curve with a large enough effect; inconclusive = small, poorly fitted or top-dose-only effect; inactive = flat fitted curve, though single readings scatter.

Tests used:
[1] = qHTS profiling for inhibitors of Plasmodium falciparum proliferation (AID 504749); also: nearly all actives have a fitted effect of over 60% in size; conditions: P. falciparum in erythrocytes, SYBR Green DNA, 72 h
In short: (§1)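 Each compound contacts P. falciparum-infected red blood cells for 72 h at 37 C; lysis buffer (Tris, EDTA, saponin, Triton X, SYBR Green I) is added and fluorescence measured next morning; values normalized to controls.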

[2] = test system: 3D7; assay: as above; conditions: P. falciparum in erythrocytes, SYBR Green DNA, 72 h; series mostly up to 28.7 µM
In short: as §1

[3] = test system: 7G8; assay: as above; conditions: P. falciparum in erythrocytes, SYBR Green DNA, 72 h; series mostly up to 28.7 µM
In short: as §1

[4] = test system: AA1029; assay: as above; conditions: P. falciparum in erythrocytes, SYBR Green DNA, 72 h; series mostly up to 28.7 µM
In short: as §1

[5] = at 28.7 µM (top of the series), parasite line A
[6] = at 28.7 µM (top of the series), parasite line B
[7] = at 12.8 µM (top of the series), parasite line A
[8] = at 12.8 µM (top of the series), parasite line B
Potency is read from the fitted curve at half-maximal effect.

SMILES | activity, negative = inhibition [1, 5] [%] | activity, negative = inhibition [1, 6] [%] | Potency [2] | Potency [3] | Potency [4] | Potency ([1]; parasite line A) | Potency ([1]; parasite line B) | activity, negative = inhibition [1, 7] [%] | activity, negative = inhibition [1, 8] [%]
Cc1c(Cn2ccnc2)c2ccccc2n1CCC(=O)O | 14.7 | 0.623 | inactive | inactive | inactive |  |  |  | 
CCN(CC)S(=O)(=O)c1ccc(C(=O)O)cc1 | 7.39 | 20.6 | inactive | inactive | inactive |  |  |  | 
O=C(O)c1ccccc1C(=O)Nc1ccc(S(=O)(=O)Nc2nccs2)cc1 | 16.3 | 12.3 | inactive | inactive | inactive |  |  |  | 
COc1ccc(Cc2cnc(N)nc2N)cc1OC |  |  | 7.08 µM (active) | inactive | inactive | 3.55 µM (active) | 8.91 µM (active) |  | 
O=C(O)Cc1cn(-c2ccccc2)nc1-c1ccc(Cl)cc1 | 11.4 | 9.39 | inactive | inactive | inactive |  |  |  | 
CCOC(=O)c1cccnc1 | 7.9 | 13.9 | inactive | inactive | inactive |  |  |  | 
CNCc1ccccc1 | 11.1 | 15.3 | inactive | inactive | inactive |  |  |  | 
CC(=O)Nc1ccc(OCCOCCOc2ccc(NC(C)=O)cc2)cc1 | 6.75 | 13 | inactive | inactive | inactive |  |  |  | 
Cc1ccc(S(=O)(=O)NC(=O)NC2CCCCCCC2)cc1 | 11.2 | 10.7 | inactive | inactive | inactive |  |  |  | 
O=C(CN1CCNCC1)NC1CCCCC1 | 3.68 | 4.23 | inactive | inactive | inactive |  |  |  | 
Nc1ccncc1N | 9.9 | 5.99 | inactive | inactive | inactive |  |  |  | 
C[C@@H]1CCC[C@H](C)N1 |  |  | inactive | inactive | inactive |  |  | 13.8 | -5.49
COc1ccc(C(=O)N2CCN(CC(=O)N3CCOCC3)CC2)cc1 | 2.87 | 20.6 | inactive | inactive | inactive |  |  |  | 
CCN(CC)CC1CCCCN1CC(=O)N1c2ccccc2C(=O)Nc2cccnc21 (stereo unspecified) | 6.16 | 1.05 | inactive | inactive | inactive |  |  |  | 
O=C(O)c1ccccc1OP(=O)(O)O | 4.92 | 6.75 | inactive | inactive | inactive |  |  |  | 
CN1C(C)(C)CCCC1(C)C | 8.89 | 5.87 | inactive | inactive | inactive |  |  |  | 
Cc1ccc(S(=O)(=O)NC(=O)NC2CCCCC2)cc1 | -9.84 | 5.26 | inactive | inactive | inactive |  |  |  | 
CNc1c2c(nn1C)CCCC2 | 6.6 | 23 | inactive | inactive | inactive |  |  |  | 
CCN(CC)CCc1nc(-c2ccccc2)no1 |  |  | inactive | inactive | inactive |  |  | -7.93 | -5.26
CCCCCC(N)=O | 6.64 | 8.74 | inactive | inactive | inactive |  |  |  | 

SMILES | activity, negative = inhibition [1, 5] [%] | activity, negative = inhibition [1, 6] [%] | Potency [2] | Potency [3] | Potency [4] | Potency ([1]; parasite line A) | Potency ([1]; parasite line B) | activity, negative = inhibition [1, 7] [%] | activity, negative = inhibition [1, 8] [%]
CN1CCN(C(=O)C2CCCCC2)CC1 | 0.439 | -13.4 | inactive | inactive | inactive |  |  |  | 
O=c1[nH]cnc2nc[nH]c12 | -7.68 | 15.5 | inactive | inactive | inactive |  |  |  | 
CCOC(N)=O | 8.86 | 9.69 | inactive | inactive | inactive |  |  |  | 
O=C1CC[C@@H](C(=O)O)N1 | 0.206 | 18.2 | inactive |  | inactive |  |  |  | 
O=C1c2ccccc2S(=O)(=O)N1CCCCN1CCN(c2ncccn2)CC1 | -16.2 | 25.9 | inactive |  | inactive |  |  |  | 
O=C(O)c1ccc[n+]([O-])c1 | -4.83 | 10.2 | inactive | inactive | inactive |  |  |  | 
Nc1ncnc(Nc2ccccc2)n1 | -28.4 |  | inactive | inactive | inactive |  |  |  | 
O=C(O)Cn1c(C(=O)Nc2nc(-c3ccccc3Cl)cs2)cc2ccccc21 | 10.1 | 5.81 | inactive | inactive | inactive |  |  |  | 
Cc1c(C(=O)NCCO)[n+](=O)c2ccccc2n1[O-] | 8.49 | -1.36 | inactive | inactive | inactive |  |  |  | 
Cc1c(NC(C)C)c(=O)n(-c2ccccc2)n1C | 8.37 | 23.5 | inactive | inactive | inactive |  |  |  | 
O=C(Cn1ccnc1[N+](=O)[O-])NCCO | 4.18 | -2.11 | inactive | inactive | inactive |  |  |  | 
Cc1cc(NC(=O)C2=C(O)c3ccccc3S(=O)(=O)N2C)no1 | 12.7 | -1.12 | inactive | inactive | inactive |  |  |  | 
CC(N)CCCC(C)(C)O (stereo unspecified) | 12.5 | -7.47 | inactive | inactive | inactive |  |  |  | 
COC(=O)c1ccccc1C(=O)c1ccc(OCCN2CCCCC2)cc1 | 9.58 | 5.94 | inactive | inactive | inactive |  |  |  | 
Cc1cc(-n2nc3ccc(Cl)cc3n2)c(O)c(C(C)(C)C)c1 |  |  | inactive | inactive |  |  |  |  | 
CC(C)CCOC(=O)c1ccc(N(C)C)cc1 | 18.9 | 14.8 | inactive | inactive | inactive |  |  |  | 
Cc1ncc(CO)c(CN)c1O | 7.32 | 18.3 | inactive | inactive | inactive |  |  |  | 
NS(=O)(=O)c1ccc(C(=O)O)cc1 | 18.9 | 11.1 | inactive | inactive | inactive |  |  |  | 
Cc1cc(=O)[nH]c(=S)[nH]1 | 10.7 | 5.6 | inactive | inactive | inactive |  |  |  | 
CCCCCCCCCCCCCCCCN | 0.565 | 3.84 | inactive | inactive | inactive |  |  |  | 

SMILES | activity, negative = inhibition [1, 5] [%] | activity, negative = inhibition [1, 6] [%] | Potency [2] | Potency [3] | Potency [4] | Potency ([1]; parasite line A) | Potency ([1]; parasite line B) | activity, negative = inhibition [1, 7] [%] | activity, negative = inhibition [1, 8] [%]
COc1cc(O)cc(O)c1 | 4.63 | -8.81 | inactive | inactive | inactive |  |  |  | 
NNC(=O)CP(=O)(c1ccccc1)c1ccccc1 | 8.38 | 6.41 | inactive | inactive | inactive |  |  |  | 
Nc1c2c(nc3c1CCC3)CCCC2 |  |  |  | 11.2 µM (active) |  |  |  |  | 
CCCCCC(C)N (stereo unspecified) |  | -25.4 |  | 10 µM (active) |  |  |  |  | 
CC(=O)SC[C@@H](Cc1ccccc1)C(=O)NCC(=O)OCc1ccccc1 |  |  | inactive |  | inactive |  |  | -4.01 | -5.82
O=c1[nH]c2cc(C(F)(F)F)c(N3CCOCC3)cc2n(CP(=O)(O)O)c1=O | 11.3 | -0.254 | inactive | inactive | inactive |  |  |  | 
OCC(O)CS (stereo unspecified) | 2.38 |  | inactive | inactive | inactive |  |  |  | 
O=C1c2ccccc2C(=O)C1c1ccc(Br)cc1 |  |  | 11.2 µM (active) | 11.2 µM (active) |  |  |  |  | 
NNc1nnc(NN)c2ccccc12 | 11.4 | 18.1 | inactive | inactive | inactive |  |  |  | 
C=CCSCC1Nc2cc(Cl)c(S(N)(=O)=O)cc2S(=O)(=O)N1 (stereo unspecified) | 8.77 | 13.6 | inactive | inactive | inactive |  |  |  | 
N[C@@H](Cc1ccc(O)cc1)C(=O)O | 13.6 | 10.5 | inactive | inactive | inactive |  |  |  | 
CCN(CC)CCOC(=O)C(c1ccccc1)c1ccccc1 | -8.73 | -12.1 | inactive |  | inactive |  |  |  | 
Cc1cccc(C(=O)O)c1O | 14.5 | 2.46 | inactive | inactive | inactive |  |  |  | 
Cn1c(=O)c2c(ncn2CCO)n(C)c1=O | 2.6 | -3.88 | inactive | inactive | inactive |  |  |  | 
C[N+](C)(C)CC[N+]1(C)Cc2c(Cl)c(Cl)c(Cl)c(Cl)c2C1 | 5.09 | 9.42 | inactive | inactive | inactive |  |  |  | 
NS(=O)(=O)c1ccc(NC(=O)CCC(=O)O)cc1 | 0.494 | 7.64 | inactive | inactive | inactive |  |  |  | 
NC(=O)NS(=O)(=O)c1ccc(N)cc1 | -1.96 | 15.9 | inactive | inactive | inactive |  |  |  | 
CCCOC(=O)c1ccc(N)cc1 | -0.392 | 6.95 | inactive | inactive | inactive |  |  |  | 
CC1CCc2cc(F)cc3c(=O)c(C(=O)O)cn1c23 (stereo unspecified) | -7.54 | 6.45 | inactive | inactive | inactive |  |  |  | 
CCc1nnc(NS(=O)(=O)c2ccc(N)cc2)s1 | 10.2 | 10.5 | inactive | inactive | inactive |  |  |  | 
